Experimental findings from the OligoGym collection are described below.
Note: reference of the scale not given here.

In one experiment the target is SLMAP. In words: pooled miR-30 sensor sort-seq; sequence = guide strand. As to conditions: shRNA.
Sequence TCAACTTCTCTAGTTCACCTTG displayed a sensor-assay potency score (higher = more potent) of 0.0522.

As to TTTAATGTTATAAATAATCTGG, the sensor-assay potency score (higher = more potent) was -0.423.

In the case of TTCATCTCTAGTACTTGTGATT, the sensor-assay potency score (higher = more potent) was -0.717.

For the sequence TTTGTTTACTTGTTCTAGCTAG, the sensor-assay potency score (higher = more potent) was 0.257.

TTGAAGATAAAACTTGCCCGTC displayed a sensor-assay potency score (higher = more potent) of 0.116.

Sequence ATACTCTTTCTGCACATCCTTT yielded a sensor-assay potency score (higher = more potent) of -0.952.

TAAGAGTCTATCTTCATCTATT yielded a sensor-assay potency score (higher = more potent) of -0.538.

Regarding TATTCTTGTACTTCTGCTGTTT, the sensor-assay potency score (higher = more potent) was -0.0967.

A further experiment concerns the target SMAD4. The experiment is described as above. As to conditions: shRNA.
TTAACTTTGAGAACTTCTCTGC registered a sensor-assay potency score (higher = more potent) of 0.783.

For the sequence TAGAATGATATACATATCGATG, the sensor-assay potency score (higher = more potent) was -1.35.

Sequence TAACTCTGTACAAAGACCGCGT displayed a sensor-assay potency score (higher = more potent) of 0.679.

On to TTCCAGGTGATACAACTCGTTC, for which the sensor-assay potency score (higher = more potent) is -1.63.

In turn, TACATTCCAACTGCACACCTTT had a sensor-assay potency score (higher = more potent) of -0.752.

In turn, TTGTATTTTGTAGTCCACCATC showed a sensor-assay potency score (higher = more potent) of -1.39.

Regarding TTACTTGTTGGTGTATTCGTAA, the sensor-assay potency score (higher = more potent) is -0.078.

For the sequence TTACAATACATTATTAACTTAC, the sensor-assay potency score (higher = more potent) is -0.987.

TTAGGTAGAGTGACGCTGCTTT gave a sensor-assay potency score (higher = more potent) of 0.626.

For the sequence TTAGCAACCAACCTTGTGCCTA, the sensor-assay potency score (higher = more potent) was -0.621.

As to TTTGAATTGAATGTCCTTCAGT, the sensor-assay potency score (higher = more potent) was -0.388.

TTCTTAGCAACCAACCTTGTGC had a sensor-assay potency score (higher = more potent) of -0.338.

In the next experiment the target is SMC2. The description is as above. Particulars: shRNA.
For the sequence TTCTGGTTTATATTCAACCAAG, the sensor-assay potency score (higher = more potent) is -1.67.

Sequence TTCTAGAGCTTCTTGATCCTTC yielded a sensor-assay potency score (higher = more potent) of 0.175.

TACTTTGGTATCTTCAGCCAGC gave a sensor-assay potency score (higher = more potent) of -0.418.

As to TTCATTTACAGCTTCAAGCTGT, the sensor-assay potency score (higher = more potent) is 0.444.

Take TTGAGTTCTTGAAACTTGGTTA: the sensor-assay potency score (higher = more potent) amounted to 0.137.

On to TTTGATTCTCAGTTCATCCTGA, for which the sensor-assay potency score (higher = more potent) is 0.766.

In turn, TCTACCACCAATAACCACCTGC returned a sensor-assay potency score (higher = more potent) of 0.664.

TTCTATTCCAGTTCTTCTCTGG registered a sensor-assay potency score (higher = more potent) of 0.3.

The sequence TTGTTTATTCTTTAATTCCTGT had a sensor-assay potency score (higher = more potent) of -0.411.

The sequence TTTTTGTATTCATACATCCTGG showed a sensor-assay potency score (higher = more potent) of -0.581.

TTGCATTGTTGAACATACCTTC returned a sensor-assay potency score (higher = more potent) of 0.529.

Turning to TAATTCTTCTTGTTGCTTGTGA, the sensor-assay potency score (higher = more potent) worked out at 0.551.

For a further experiment, the target named is SMC5. The description is as above. Particulars: shRNA.
For the sequence TTCTCTTTTTGTATATTCCTGA, the sensor-assay potency score (higher = more potent) is -0.0732.

TAAATCTAAATGTCGCTTCCGT displayed a sensor-assay potency score (higher = more potent) of 0.849.

In turn, TTTATTGTCACGAACCTCTTTG had a sensor-assay potency score (higher = more potent) of -0.041.

Take TTCATTGTCTTTGTGCTCCAGA: the sensor-assay potency score (higher = more potent) turned out to be 0.694.

TTCTGCAATAATCTCTGTCTAT showed a sensor-assay potency score (higher = more potent) of -1.01.

As to TTCTATAACATCTTGCTTCTGT, the sensor-assay potency score (higher = more potent) was found to be 0.581.

As to TTGATCTAGTTCAACTTTCTTT, the sensor-assay potency score (higher = more potent) is -0.0143.

TTATCTTTCATATTGATCGTGA showed a sensor-assay potency score (higher = more potent) of 0.464.
